Compound activity deposited in PubChem BioAssay by National Center for Advancing Translational Sciences (NCATS).
G9a inh = qHTS Assay for Inhibitors of Histone Lysine Methyltransferase G9a; Histone-lysine N-methyltransferase EHMT2 (Homo sapiens), Q96KQ7; G9a H3K9 monomethylation, AlphaScreen, 2 h; Potency, µM (titrated, usually from 102 µM), actives largely listed as inhibitors; 350,000 compounds, 8.8% hits; also: nearly all actives have a fitted effect of over 75% in size
Target sequence (Q96KQ7 913-1193 limits assumed): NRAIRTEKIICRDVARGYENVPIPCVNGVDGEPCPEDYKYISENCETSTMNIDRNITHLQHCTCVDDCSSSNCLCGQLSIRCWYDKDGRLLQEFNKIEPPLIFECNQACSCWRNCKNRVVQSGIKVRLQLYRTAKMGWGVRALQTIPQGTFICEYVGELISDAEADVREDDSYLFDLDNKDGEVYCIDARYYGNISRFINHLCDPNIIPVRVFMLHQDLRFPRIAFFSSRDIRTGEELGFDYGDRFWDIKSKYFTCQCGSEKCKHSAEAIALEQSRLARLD
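Methyltransferase reactions run at room temperature for 2 h (20 nM enzyme, 500 nM biotin-H3K9 peptide, 20 uM SAM) after a 15 min compound preincubation; product detected by AlphaScreen beads and anti-H3K9me1 antibody.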
BAZ2B inh = qHTS Assay for Inhibitors of BAZ2B; AlphaScreen BAZ2B-H3K14Ac peptide displacement; 360,000 compounds, 4.4% hits; Potency, µM (doses to about 114 µM), actives largely listed as inhibitors; Bromodomain adjacent to zinc finger domain protein 2B (Homo sapiens), Q9UIF8; also: nearly all actives have a fitted effect of over 60% in size
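BAZ2B (50 nM) with biotin-H3(5-23)K14Ac peptide (50 nM) in PBS pH 7.4, 0.01% Tween-20, preformed 30 min, then compound 30 min at room temperature; top concentration 110uM. AlphaScreen streptavidin donor/nickel chelate acceptor beads (10 ug/mL final), 20 min dark, signal read.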
JMJD2A Tudor inh = qHTS Assay for Inhibitors of JMJD2A-Tudor Domain; Lysine-specific demethylase 4A (Homo sapiens), O75164; AlphaScreen JMJD2A-Tudor / H3K4me3 peptide binding; Potency, µM (titrated, usually from 114 µM), most hits filed as inhibitors; 390,000 compounds, 4.4% hits; also: nearly all actives have a fitted effect of over 50% in size
L3MBTL1 inh = qHTS Assay for the Inhibitors of L3MBTL1; Potency, µM (top dose mostly 57.1 µM), most hits filed as inhibitors; AID 485360, 2010; 230,000 compounds, 0.66% hits; AlphaScreen L3MBTL1–H3K9me1 peptide binding; Lethal(3)malignant brain tumor-like protein 1 (Homo sapiens), Q9Y468; also: nearly all actives have a fitted effect of over 60% in size
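Displacement of a biotinylated histone H3(1-15) peptide monomethylated at Lys9 (75 nM) from L3MBTL1 (50 nM) was measured by AlphaScreen after a 30 min room-temperature compound incubation; cefsulodin titration served as intraplate control.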
HP1b chromo inh = HTS for Inhibitors of HP1-beta Chromodomain Interactions with Methylated Histone Tails | Chromobox protein homolog 1 (Homo sapiens), P83916 | AlphaScreen HP1-beta / biotin-H3K9me3 peptide binding | Potency, µM (doses to about 114 µM), hits mostly inhibitors | 390,000 compounds, 0.56% hits | AID 540317, 2011; also: nearly all actives have a fitted effect of over 70% in size
Target sequence (P83916 whole entry, looked up): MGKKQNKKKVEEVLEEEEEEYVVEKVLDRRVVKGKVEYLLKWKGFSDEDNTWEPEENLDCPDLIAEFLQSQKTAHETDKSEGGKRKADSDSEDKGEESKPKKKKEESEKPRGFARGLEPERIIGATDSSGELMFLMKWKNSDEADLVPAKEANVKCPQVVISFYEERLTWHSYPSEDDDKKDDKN
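AlphaScreen: HP1-beta (50 nM) preformed 30 min with biotin-H3(1-18)K9me3 peptide (50 nM) in PBS pH 7.4, 0.01% Tween-20. Compound added for 30 min at RT, then streptavidin donor/nickel chelate acceptor beads (10 ug/mL) for 30 min.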
Sfp PPTase inh = qHTS Assay for Inhibitors of Bacillus subtilis Sfp phosphopantetheinyl transferase (PPTase); Biochemical Sfp PPTase activity, qHTS; Potency, µM, actives largely listed as inhibitors; 310,000 compounds, 3.5% hits; AID 1490, 2009;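 also: the enzyme is Sfp with the accession as filed and its product quenches rhodamine fluorescence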
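Buffer: 50 mM Hepes-Na pH 7.6, 10 mM MgCl2, 0.01% Nonidet P-40, 0.01% BSA. Enzyme 15 nM, pre-exposed to compound 15 min; substrates then added and fluorescence change tracked over 30 min.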
Hits are given with their value; i = inactive; ? = inconclusive; nt = not tested or not shown; ! = a repeat was not active; [ ] = another dose, or the depositor's remark. Compounds with a hit are over-represented: about 12% of the library has one in this group of screens. Calls follow the shape of the dose curve; as a rule, active = well fitted curve in the direction sought with a large enough effect; inconclusive = small, poorly fitted or top-dose-only effect, or another doubt; inactive = no such curve, though single readings can be large; an effect the other way counts as inactive or inconclusive.

SMILES	G9a inh	BAZ2B inh	JMJD2A Tudor inh	L3MBTL1 inh	HP1b chromo inh	Sfp PPTase inh
COc1ccccc1-c1nc(C#N)c(N2CCC(Cc3ccccc3)CC2)o1	?	i	?	?	?	i
Cc1cc(C)cc(-n2ccn(CC(=O)Nc3ccccc3C(F)(F)F)c(=O)c2=O)c1	i	i	i	nt	i	nt
O=C(C1=C(O)C(=O)N(CCN2CCOCC2)C1c1cccc(Br)c1)c1cc2ccccc2o1 (centres undefined)	i[0.0925 µM]	i	i	nt	i	i
N#Cc1ccc(CN2CCC3(CCNCC3)CC2)cc1	i[12.7 µM]	nt	nt	nt	nt	i
COc1ccc(CCNCC(=O)Nc2ccc(C)c(S(=O)(=O)N(C)C)c2)cc1	14µM	50µM	0.79µM	i	?	i
COC(=O)c1ccc2c(=O)n(CCCCCC(=O)N3CCN(c4ccccc4)CC3)c(=O)[nH]c2c1	i	i	56µM	nt	i	i
Cc1nc(SCC(=O)N2CCN(C(=O)c3cccs3)CC2)c2c(C)c(C)sc2n1	18µM	i	i	?	i	nt
COc1cc(CNCc2ccccn2)ccc1OCc1ccc(Cl)c(Cl)c1	50µM	?	?	?	i	i
CCOc1ccc(NC(=O)CC2C(=O)N(c3cccc(C)c3)C(=O)N2Cc2cccs2)cc1 (centres undefined)	?	i	i	nt	i	nt
CCOC(=O)c1c(NC(=O)CSc2nc(-c3ccc(OC)cc3)cc(C(F)(F)F)n2)sc(C)c1C	4.5µM	i	i	nt	i	nt
Oc1oc(C=Nc2ccc(F)cc2F)c2ccccc12	5.01µM	?	i	nt	i	i
Cc1[nH]c2ccc(F)cc2c1CCN(Cc1cccnc1)C(=S)NC(C)(C)C	i	i	i	nt	i	i
COc1ccc(/C=C\c2onc(C)c2S(=O)(=O)N2CCC(C(=O)Nc3cccc(OC)c3)CC2)cc1	i	nt	i	nt	i	nt
Cc1cc2c(nc1C)CCCN2C[C@H](C)O/N=C1/[C@H]2O[C@@H]2[C@@H](O)[C@H]2[C@H]1CCn1c(=O)n(-c3ccccc3)c(=O)n12	nt	nt	nt	nt	nt	i
O=C(O)CN1C(=O)/C(=C\c2ccccc2OCc2ccc(Cl)cc2Cl)SC1=S	32µM	?	56µM	?	i	?
CCN(CC)Cc1c(O)ccc2occ(C(=O)c3ccccc3)c12	i	i	i	nt	i	i
COc1cn(CC(=O)Nc2c(C)cc(C)cc2C)c(CN2CCCCC2)cc1=O	i	i	i	nt	i	nt
CCOc1ccc2nc(N3CCN(C(=O)c4ccco4)CC3)sc2c1	i	i	i	nt	i	nt
Cc1ccc(C)c(NC(=O)N2CCC(CN3CCOCC3)CC2)c1	i	i	i	nt	i	nt
COc1ccc(CN2CCN(Cc3ccc(C)cc3)C(CCO)C2)cc1OC (centres undefined)	nt	i	i	i	i	i
CCOc1ccc(C2C(C(=O)c3ccco3)=C(O)C(=O)N2CCCn2ccnc2)cc1OC (centres undefined)	nt	50µM	i	nt	i	i
O=C(O)c1cc(NCc2c(F)cccc2Cl)ccc1N1CCOCC1	13µM	i	i	i	i	i
CCCn1c(=O)c2ccccc2n2c(SCC(=O)NCc3cccs3)nnc12	?	i	25µM	i	i	i
COCc1cc(=O)n2[nH]c(N)nc2n1	nt	50µM	i	nt	i	i
COCCNc1ccc(N2C(=O)CCCC2=O)cc1[N+](=O)[O-]	i	i	i	i	i	i
SMILES	G9a inh	BAZ2B inh	JMJD2A Tudor inh	L3MBTL1 inh	HP1b chromo inh	Sfp PPTase inh
COc1cc2c(cc1OC)C1CCC3=C([C@H](C)OC3=O)N1CC2 (some centres undefined)	nt	nt	nt	nt	nt	i
CCN(CC)CCN1c2ccccc2Sc2ccc3ccccc3c21	50µM	?	?	i	i	i
CC1=NCCN1S(=O)(=O)c1cc([N+](=O)[O-])ccc1Cl	45µM	i	i	i	i	i
CCC(C)C1=CC(=Nc2c(C)n(C)n(-c3ccccc3)c2=O)C=C(C(C)CC)C1=O (centres undefined)	?	3.5µM	?	i	i	i
O=C(NCCc1ccccc1)C1CCN(Cc2cc3ccccc3n2Cc2ccccc2)CC1	i	i	i	nt	i	nt
O=C(/C=C/c1ccco1)NCc1ccc2c(c1)OCO2	20µM	i	i	i	i	?
NS(=O)(=O)c1ccc(NC(=O)COC(=O)CCc2nc3ccccc3c(=O)[nH]2)cc1	?	i	i	i	i	nt
C=CC(C)(C)c1c(O)c(CC=C(C)C)c(O)c2c(=O)c3ccc(O)c(O)c3oc12	nt	nt	50µM	nt	i	nt
COc1cc(C(=O)Nc2nnc(S(=O)(=O)N3CCCCCC3)s2)cc(OC)c1OC	i	i	i	nt	i	i
COc1cccc(C(=O)NCCc2sc(-c3cccc(C)c3)nc2C)c1	i	i	i	nt	i	nt
Cc1ccc(-n2c(SCc3ccccc3)nc3c([nH]c4ccccc43)c2=O)cc1	i	i	i	nt	i	nt
COc1ccc(/C=C/C(=O)Nc2cc(S(=O)(=O)N3CCOCC3)ccc2N2CCCC2)cc1OC	i	?	i	i	i	i
O=C(COC(=O)C1CCN(c2ccc(C(F)(F)F)cn2)CC1)NCc1ccc(F)cc1	i	i	i	i	i	nt
Cc1ccc(CN2CCN(/N=C/c3ccc(N(C)C)cc3)CC2)cc1	nt	?	?	i	?	i
COC(=O)C(Cc1c[nH]c2ccccc12)NC(=O)c1ccc2nc[nH]c2c1 (centres undefined)	i	i	i	i	i	nt
O=S(=O)(c1ccccc1)c1nnn2c1nc(Nc1ccccc1)c1cc(Cl)ccc12	i	i	?	nt	i	nt
CSCC[C@H](NC(=O)[C@@H]1Cc2ccccc2CN1)C(=O)NC(C)c1ccccc1 (some centres undefined)	22µM	i	?	nt	i	i
COc1ccc(/C(C)=N/NC(=O)c2ccccc2OCc2ccccc2)c(OC)c1	i	i	18µM	i	i	i
O=C(N/N=C\c1c(O)ccc2ccccc12)c1ccc(O)cc1	nt	i	?	i	i	i
CC1=C(C(=O)Nc2ccccc2)C(c2ccccc2[N+](=O)[O-])NC(=O)N1 (centres undefined)	?	i	i	i[11.4 µM]	i	20µM
CCN(Cc1ccccc1)C(=O)CN1C(=O)CSc2ccc(S(=O)(=O)N(CC)CC)cc21	i	i	i	nt	i	nt
CC(C)(C)c1ccc(-c2nnc(-c3ccccc3NC(=O)c3ccc(F)cc3F)o2)cc1	i	i	i	nt	i	nt
CC(C)CC[n+]1ccn(-c2nc3ccccc3nc2[N-]S(=O)(=O)c2ccccc2)c1	i[12.7 µM]	i	i	i	i	79µM
Cc1ccc(CNC(=O)Cc2ccc(-n3cccc3)cc2)cc1	i	i	i	i	i	i
Cc1nc2c(C)cccn2c1/C(O)=C1\C(=O)C(=O)N(CCN(C)C)C1c1ccco1 (centres undefined)	i	i	22µM	i	i	i
Cc1nc2cnc(Nc3ccccc3)nc2n(C2CC2)c1=O	i[0.501 µM]	nt	nt	nt	nt	i
